Bioassay records (PubChem BioAssay)
FMDV inh – High Throughput Screening for Foot and Mouth Disease Virus Antivirals | Potency, µM (titrated, usually from 57.9 µM), inactives show top-dose activity change, negative = inhibition, usual class: inhibitors | AID 1159524, 2015 | FMDV antiviral cell-based qHTS | 410,000 compounds, 1.2% hits; calls by dose curve; tested in HEK293T cells; further: read-out not given here; potency means the concentration at half of the fitted maximal effect; nearly all actives have a fitted effect of over 45% in size
HCMV inh – qHTS Assay for inhibitors of the human cytomegalovirus (HCMV); HFF cells, HCMV-luciferase reporter, 72 h; stronger effect = lower value; activity change, negative = inhibition, % at 57.5 µM; 410,000 compounds, 4.5% hits; in the data active means activity change below about -60%; inconclusive means no clear call, values can overlap the other calls; inactive means above about -39%
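After 16 h attachment at 37C, HFF cells received test compound and HCMV-luciferase (1 PFU/cell); reporter luminescence read 72 h later, data normalized against buffer-only and known inhibitor Salinomycin.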
HCV inh – qHTS Assay for Inhibitors of Hepatitis C Virus (HCV) | Huh7.5.1 HCVcc-Cre infection, luciferase reporter, 44 h | Potency, µM (titrated, usually from 41.8 µM), for inactives: at the top dose activity change, negative = inhibition, hits mostly inhibitors | 340,000 compounds, 3.4% hits; active means well fitted inhibition curve with a large enough effect; inconclusive means small, poorly fitted or top-dose-only effect, or another doubt; inactive means no such curve, though single readings can be large or run the other way; further: potency means the concentration at half of the fitted maximal effect
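1,000 cells/well; 4 h culture; + compound; + HCVcc-Cre (~0.5 moi); 44 h; luciferase substrate, RT 15 min; read 15 sec.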
Marburg entry inh – qHTS for inhibitors of binding or entry into cells for Marburg Virus | Marburg virus pseudotyped entry inhibition, cell reporter | Potency, µM (top dose mostly 37.8 µM), for the others: top-dose activity change, negative = inhibition, usual class: inhibitors | 300,000 compounds, 1.8% hits; calls by dose curve; tested in HEK293 cells; further: potency means the concentration at half of the fitted maximal effect
Lassa entry inh – qHTS for Inhibitors of binding or entry into cells for Lassa Virus. 300,000 compounds, 1.2% hits. Potency, µM (series often up to 37.9 µM), for the others: at the highest dose activity change, negative = inhibition, usual class: inhibitors. Lassa virus pseudotype entry inhibition, cell reporter; calls by dose curve; tested in HEK293 cells; further: potency means the concentration at half of the fitted maximal effect; nearly all actives have a fitted effect of over 50% in size
* = called active by the depositor; u = inconclusive; x = no result shown; [ ] = another dose, or the depositor's remark. A selection: hits, their analogues and other compounds. The true share with any hit is near 7.9%. On the % scale 0 is the no-effect control and ±100 the full control effect.

SMILES	FMDV inh	HCMV inh	HCV inh	Marburg entry inh	Lassa entry inh
O=C(CCc1nc(-c2ccccc2Cl)no1)Nc1cccnc1	u	-19.3	12.6µM*	-2.5%[46.1 µM]	x
Cc1ccc(NC(=O)C(c2ccc(Cl)cc2Cl)N2CCCC2)cc1 (configuration not stated)	-29.2%	-64.9*	-14.2%	-5.9%	-25.2%
COc1ccc(NC(=O)CCCSc2nc(-c3ccco3)cc(C(F)(F)F)n2)cc1OC	-26.2%	-15.8	15.8µM*	u	-7.6%[46.1 µM]
Nc1cc2c3ccccc3ccc2c2ccccc12	43.2%	29.1	u	u	u
CSc1cccc(NC(=O)C(c2ccccc2)N2Cc3ccccc3C2=O)c1 (configuration not stated)	46.4%	-32.2	x	x	-11.5%[46.1 µM]
Cc1ccc(CNc2nc(N)c([N+](=O)[O-])c(NCc3ccccc3)n2)cc1	4.2%	-61.2*	0.2%	-15.8%	-4.4%
COc1ccccc1NS(=O)(=O)c1cc(NC(=O)CN2C(=O)NC3(CCCCC3)C2=O)ccc1C	-5.7%	-5.2	12.6µM*	x	x
COC(=O)[C@@H]1CCCN1Cc1ccc2c(c1)CN(Cc1ccccc1)CCO2	-9.6%	x	x	x	x
Cc1cc(Nc2ccccc2C)c2cccc(C)c2n1	-12.5%	-22.7	x	x	u
CC1CN(c2ccc([N+](=O)[O-])c(NCCOc3ccc(Cl)cc3)c2)CC(C)N1 (configuration not stated)	-6.2%	-16.5	8.91µM*	x	x
CN(CC(=O)Nc1ccc(N2CCOCC2)cc1)CC(=O)Nc1ccccc1C#N	-3.2%	19.0	0.6%	15.3%	20.5%
Cc1ccc(S(=O)(=O)N2CCC(=O)N(C(COCc3cccc(C)c3)C(C)C)CC2)cc1 (configuration not stated)	-28.2%	-4.2	u	-20.0%	-11.4%
COc1ccc(-c2csc(NC(=O)CN3C(=O)C4CC=CCC4C3=O)n2)cc1 (configuration not stated)	-18.2%	-15.4	u	x	x
CC(Oc1ccccc1)C(=O)Nc1ccc(S(=O)(=O)N2CCOCC2)cc1 (configuration not stated)	x	-29.0	1.8%	-0.4%	17.6%
CCc1ccc(CCC(=O)Nc2sc3c(c2C#N)CCCC3)o1	-6.6%	-75.0*	4.47µM*	2.31µM*	u
COc1ccc(-n2c(-c3ccc(C(C)(C)C)cc3)n[nH]c2=S)c(OC)c1	-27.8%	10.5	x	x	x
N#CC1=C(c2ccccc2)/C(=C/c2ccccc2)OC1=O	6.31µM*	-106.1*	u	u	-25.3%
CCc1nnc(NC(=O)c2ccc(Cl)c(S(=O)(=O)N3CCc4ccccc4C3)c2)s1	25.1µM*	u	u	3.9%	4.0%
COCC(C)N1C(=O)Cc2c1nc(N)c1c(N)nc(N3CCN(c4ccccc4F)CC3)c(C#N)c21 (configuration not stated)	31.6µM*	u	u	16.4µM*	u
CC(C)c1ccc(CN2C(=O)C(n3ccc4ccccc43)c3cc(F)ccc32)cc1 (configuration not stated)	x	2.5	x	x	x
Cn1c(=O)n(-c2ccc(F)c(Cl)c2)c(=O)c2sc3ccccc3c21	4.0%	-18.1	x	-7.4%[46.1 µM]	2.4%[46.1 µM]
COc1ccc2c(c1)-c1nc(-n3ncc(C(=O)N(C)CC4CCCN(C)C4)c3C3CC3)ncc1CC2 (configuration not stated)	-0.3%	x	x	x	x
CCOC(=O)c1c(C)oc2nc(C)nc(N3CCN(c4ccc(C)cc4C)CC3)c12	9.4%	15.1	x	x	-11.3%[46.1 µM]
O=C(NC(Nc1nc2ccc([N+](=O)[O-])cc2s1)(C(F)(F)F)C(F)(F)F)c1ccccc1Cl	2.51µM*	u	0.562µM*	u	1.64µM*
CCOCCCNC(=S)N1CCCN(c2nc3cc(C)c(C)cc3cc2C#N)CC1	-17.5%	u	u	x	x
SMILES	FMDV inh	HCMV inh	HCV inh	Marburg entry inh	Lassa entry inh
COc1cccc(-c2nc(NCc3ccco3)c3ccccc3n2)c1O	3.1%	41.0	u	16.9%	u
O=C1[C@@H]2[C@H]3[C@H](O)[C@H](O)CC(=NOC[C@@H](O)COCc4ccco4)[C@@H]3CC[C@H]2C(=O)N1Cc1ccccc1	x	x	x	-3.6%[14.2 µM]	x
Nc1c(C(O)(C(F)(F)F)C(F)(F)F)cc(C(O)(C(F)(F)F)C(F)(F)F)c2ccccc12	u	x	u	11.2µM*	22.4µM*
CCN1C(=NCCCCO)N[C@@H](CCc2ccccc2)[C@H](C(=O)OC)[C@H]1C	x	x	x	9.2%[14.2 µM]	u
CCCCn1c(NCc2cc(Br)ccc2O)nc2ccccc21	0.0%	-9.7	x	x	7.8%[46.1 µM]
COc1c(C(CC(C)C)OC(C)=O)ccc2c1C(=O)OCc1cc(C)cc(O)c1O2 (configuration not stated)	u	-18.5	2.51µM*	x	x
O=S(=O)(N1CC[C@@]23C1=CC=C[C@@H]2N(S(=O)(=O)C(F)(F)F)c1ccccc13)C(F)(F)F	x	35.3	x	x	x
Cc1cc(C(=O)N/N=C2\CC(=O)CC(C)(C)C2)c(C)n1-c1ccc(F)cc1	0.0%	-64.3*	-19.7%	-13.7%	6.0%
OC(c1cccc(Cl)c1)c1nnc(Nc2cccc(Oc3ccccc3)c2)s1 (configuration not stated)	x	-19.4	x	x	x
C=CCn1c(SCC(=O)N2CCN(c3ccccc3)CC2)nc2c([nH]c3ccccc32)c1=O	-22.3%	-29.4	u	x	x
CCN1CCCC1CNC(=O)c1cc(NC(C)=O)c(N(C)C)cc1OC (configuration not stated)	20.3%	-68.3*	7.6%	-21.2%	6.8%
Cn1c(=O)oc2cc(S(=O)(=O)Nc3cccc4c3CCCC4)ccc21	9.1%	-90.7*	-4.3%	0.3%	-4.3%
CCCc1cnc2c(c1SCC(=O)N1CCC(C)CC1)c(=O)n(C)c(=O)n2C	-21.7%	-35.1	x	x	-7.9%[46.1 µM]
COc1ccc(C(=O)N/N=C(\C)c2cccc(NC(=O)c3ccc(F)cc3)c2)c(OC)c1	22.8%	-60.6*	u	-10.7%	4.7%
COc1ccccc1-c1nnc(SCC(=O)c2c(N)n(C3CC3)c(=O)[nH]c2=O)o1	-13.3%	3.4	30.7%	x	x
O=C(Cn1ncc2c([nH]c3ccccc32)c1=O)N1CCN(c2ccccn2)CC1	-12.0%	-7.6	13.6%	x	x
CCCC(=O)NC(c1cccc([N+](=O)[O-])c1)c1ccc2cccnc2c1O (configuration not stated)	0.0%	-98.5*	x	x	x
CC(C)CC(CO)NS(=O)(=O)c1cccc(Cl)c1F (configuration not stated)	-8.0%	-20.3	-20.7%	x	x
CCCc1cc(=O)[nH]c(Nc2cc(Cl)cc(Cl)c2)n1	u	-105.7*	x	u	u
CCOc1cc(CNC2CCCC2)ccc1OCc1ccccc1Cl	u	-11.0	3.16µM*	x	x
O=C(CSc1nnc(-c2ccc(F)cc2)o1)Nc1ccc(S(=O)(=O)N2CCCCCC2)cc1	x	-84.2*	-27.1%	-15.5%	u
COc1cccc(C(=O)NCCS(=O)(=O)NCc2ccco2)c1	7.7%	-68.1*	-1.3%	19.4%[46.1 µM]	12.7%
CCOc1ccccc1NC(=O)Cn1c(=O)n(CCC(=O)NCc2ccc3c(c2)OCO3)c(=O)c2ccccc21	0.8%	32.6	x	u	-27.2%[46.1 µM]
N#Cc1ccc(CN2CCCC3(CCN(C(=O)c4cnccn4)CC3)C2)cc1	-16.1%	x	x	x	x
CSc1nc(N2CCOCC2)c2c3c(sc2n1)CCC3	-15.1%	5.3	11.2µM*	u	-4.1%
